This note sets out measurements from PubChem BioAssay (NCI).

Compounds without any hit were thinned out: in the full panel of roughly 83,000, 20% have a hit.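 Method: cells in 96-well plates; compound added at one concentration; 48 h incubation; percent growth measured; values under 10 scored active.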 Unmarked numbers belong to inactive results. Activity calls are given as the source filed them.

Among the test systems are HCT-15 colon; HT29 colon; SNB-75 CNS; SNB-19 CNS; U251 CNS; PC-3 prostate; SK-MEL-5 melanoma; UACC-62 melanoma; LOX IMVI melanoma; SK-MEL-28 melanoma; SK-MEL-2 melanoma; EKVX NSCLC; SN12C renal; UO-31 renal; TK-10 renal; ACHN renal; CAKI-1 renal; A498 renal; CCRF-CEM leukemia; MOLT-4 leukemia.
Experiment in all cases: NCI-60 one-dose screen, 48 h (100 = growth as untreated, 0 = no growth, -100 = all killed)
Common to all, as to conditions: 10 µM unless noted

Consider `O=C(CN1CCN(c2cc(=O)n(-c3ccccc3)c3ccccc23)CC1)Nc1nc(-c2ccc(Cl)cc2)cs1`, for which the growth in the assay on HCT-15 colon was 39.7%; with HT29 colon, 63.8%; in the assay on SNB-75 CNS, 67.5%; in the assay with SNB-19 CNS, 64%; in the assay with U251 CNS, 63.8%; in the assay with PC-3 prostate, 35%. The growth was 5.1% (active) with SK-MEL-5 melanoma; 61.5% in the assay with UACC-62 melanoma; 58.4% in the assay with LOX IMVI melanoma; 69.2% with SK-MEL-28 melanoma; 75.6% in the assay with SK-MEL-2 melanoma; 42.7% in the assay with EKVX NSCLC. Moreover, the growth in the assay with SN12C renal was 74.1%; in the assay on UO-31 renal, 29.5%; with TK-10 renal, 62.4%; with ACHN renal, 55.1%; in the assay on CAKI-1 renal, 49.6%; with A498 renal, 40.7%. Moreover, the results for the growth with CCRF-CEM leukemia and in the assay with MOLT-4 leukemia were 50.7% and 29%, respectively.
With `O=C(O)c1cn(C2CC2)c2cc(N3CCN(C(=O)CN4C(=O)CSC4=O)CC3)c(F)cc2c1=O`, the growth in the assay with HCT-15 colon is 112%; with HT29 colon, 112%; in the assay on SNB-75 CNS, 45.3%; in the assay on SNB-19 CNS, 100%; in the assay on U251 CNS it was 115%; in the assay with PC-3 prostate, 91.2%. Besides, the growth is 102% in the assay on SK-MEL-5 melanoma; 91% in the assay with UACC-62 melanoma; 102% in the assay with LOX IMVI melanoma; 101% in the assay with SK-MEL-28 melanoma; 113% with SK-MEL-2 melanoma; 74.4% in the assay on EKVX NSCLC. In addition, the growth was 91.7% in the assay with SN12C renal; 56.4% in the assay on UO-31 renal; 73.5% in the assay on TK-10 renal; 93.7% in the assay with ACHN renal; 76.2% in the assay with CAKI-1 renal; 101% in the assay with A498 renal. Besides, the growth in the assay on MOLT-4 leukemia is 109%.
As for `CN1CCN(Cc2ccc(NC(=O)c3cncc(C#Cc4cnc5ccc(OCC(C)(C)O)nn45)c3)cc2C(F)(F)F)CC1`, the growth in the assay on HCT-15 colon is -39.2% (active); in the assay on HT29 colon, -22.7% (active); in the assay on SNB-75 CNS, -46.1% (active); in the assay with SNB-19 CNS, -8.47% (active); in the assay with U251 CNS, -59.3% (active); in the assay on PC-3 prostate, 2.2% (active). Besides, the growth was -91.8% (active) in the assay with SK-MEL-5 melanoma; -41.1% (active) with UACC-62 melanoma; -91% (active) in the assay with LOX IMVI melanoma; -38.9% (active) in the assay with SK-MEL-28 melanoma; -80.4% (active) in the assay on SK-MEL-2 melanoma; -31.2% (active) with EKVX NSCLC. Also, the growth with SN12C renal is 2.45% (active); with UO-31 renal, -87.9% (active); in the assay with TK-10 renal, -18.5% (active); in the assay with ACHN renal, -33.3% (active); in the assay with A498 renal, -84.1% (active); in the assay with CCRF-CEM leukemia, 6.09% (active).
On to `Cc1cccc2c3c(sc12)C(c1ccc(Cl)cc1)c1c(nc(CC(=O)Nc2ccccc2)[nH]c1=O)O3` (configuration not stated), for which the growth is 47.5% in the assay with HCT-15 colon; 73.6% in the assay with HT29 colon; 30.8% in the assay on SNB-75 CNS; 64.5% in the assay with SNB-19 CNS; 54.2% in the assay on U251 CNS; 43.3% with PC-3 prostate. Moreover, the growth was 91.7% in the assay on SK-MEL-5 melanoma; 27% with UACC-62 melanoma; 56.1% with LOX IMVI melanoma; 56.5% in the assay with SK-MEL-28 melanoma; 68.4% in the assay on SK-MEL-2 melanoma; 63.7% in the assay with EKVX NSCLC. In addition, the growth with SN12C renal was 71.9%; with UO-31 renal, 50.9%; with TK-10 renal, 132%; with ACHN renal, 47.3%; in the assay with CAKI-1 renal it was 41.1%; in the assay with CCRF-CEM leukemia, 59%. In the assay with MOLT-4 leukemia, the growth is 83.4%.
`CCCCc1nc(/C=N/Nc2nc(Nc3ccccc3)nc(Nc3ccc(S(N)(=O)=O)cc3)n2)c(Cl)[nH]1`: the growth in the assay on HCT-15 colon is 103%; with HT29 colon, 102%; in the assay on SNB-75 CNS it was 112%; in the assay with SNB-19 CNS, 30.7%; with U251 CNS, -1.83% (active); in the assay on PC-3 prostate, 83%. The growth in the assay on SK-MEL-5 melanoma was 75.2%; in the assay with UACC-62 melanoma, 72.8%; in the assay with LOX IMVI melanoma, 41.1%; in the assay on SK-MEL-28 melanoma, 71%; with SK-MEL-2 melanoma, 65.8%; in the assay with EKVX NSCLC, 102%. Besides, the growth is 93.6% in the assay with SN12C renal; 85.4% with UO-31 renal; 112% with TK-10 renal; 100% in the assay on ACHN renal; 105% in the assay with CAKI-1 renal; 12.5% in the assay with CCRF-CEM leukemia. Moreover, the growth with MOLT-4 leukemia is 41.4%.
Take `CN1CCN(c2ccc(/C=N/Nc3nc4ccccc4c(=O)n3-c3ccccc3)cc2)CC1`: the growth is 99.2% in the assay with HCT-15 colon; 100% in the assay with HT29 colon; 95.5% in the assay on SNB-75 CNS; 105% with SNB-19 CNS; 102% in the assay on U251 CNS; 93.2% in the assay with PC-3 prostate. Further, the growth in the assay on SK-MEL-5 melanoma was 92.4%; in the assay with UACC-62 melanoma, 101%; in the assay on LOX IMVI melanoma it was 122%; with SK-MEL-28 melanoma, 103%; in the assay on SK-MEL-2 melanoma it was 107%; in the assay on EKVX NSCLC, 100%. Also, the growth with SN12C renal is 103%; with UO-31 renal it was 95.5%; in the assay on TK-10 renal it was 91.3%; in the assay with ACHN renal, 108%; in the assay with A498 renal it was 89.8%; with CCRF-CEM leukemia, 105%. Also, the growth in the assay with MOLT-4 leukemia was 104%.
In the case of `C=CCn1c(SCC(=O)Nc2ccc(C(=O)/C=C/c3ccc(Br)cc3)cc2)nnc1-c1c[nH]c2ccccc12`, the growth with HCT-15 colon was 93.4%; in the assay with HT29 colon, 94.1%; in the assay with SNB-75 CNS, 95.4%; in the assay on SNB-19 CNS it was 89.1%; in the assay with U251 CNS, 87.9%; with PC-3 prostate, 68%. Besides, the growth in the assay on SK-MEL-5 melanoma is 72.3%; in the assay with UACC-62 melanoma, 64.6%; with LOX IMVI melanoma it was 49%; in the assay with SK-MEL-28 melanoma, 97.1%; in the assay with SK-MEL-2 melanoma, 93.4%; with EKVX NSCLC, 82.2%. For the same molecule, the growth is 81.1% with SN12C renal; 59.7% with UO-31 renal; 95.9% in the assay with TK-10 renal; 87.8% in the assay with ACHN renal; 88.9% with A498 renal; 83% in the assay with CCRF-CEM leukemia. The growth with MOLT-4 leukemia was 66.3%.
As for `O=C(NNc1nc2cc(F)ccc2n2c(CO)ccc12)c1cnccn1`, the growth is 22.9% with HCT-15 colon; 22% with HT29 colon; 42.9% in the assay on SNB-75 CNS; 21.8% with SNB-19 CNS; 16.5% with U251 CNS; 23.6% in the assay with PC-3 prostate. For the same molecule, the growth in the assay with SK-MEL-5 melanoma is 6.38% (active); in the assay on UACC-62 melanoma, -14.8% (active); with LOX IMVI melanoma it was 1.5% (active); in the assay with SK-MEL-28 melanoma, 25.1%; in the assay with SK-MEL-2 melanoma, 21.7%; in the assay with EKVX NSCLC it was 4.53% (active). Also, the growth was 21.5% in the assay on SN12C renal; 8.71% (active) in the assay on UO-31 renal; 21% with TK-10 renal; 10.2% in the assay on ACHN renal; 8.46% (active) in the assay on A498 renal; 7.36% (active) in the assay with CCRF-CEM leukemia. In addition, the growth with MOLT-4 leukemia is 2.51% (active).
